Assay outcomes as filed in PubChem BioAssay.
Rows were chosen to be rich in hits. Some 3.5% of all compounds tested hit in one or more screens of this group.
Mtb bLac sens: beta-lactam sensitization of Mtb H37Rv, H37Rv; M. tuberculosis H37Rv growth with meropenem, percent inhibition; inhibition, % at 25 µM; 330,000 compounds, 0.27% hits; call rule not given here;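 note: growth measured after seven days incubation then overnight dye step; 0% = bacteria only wells and 100% = bacteria with antibiotic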
Rv3671c inh: Rv3671c serine protease inhibitors, primary screen, biochemical, fluorescence polarization, M. tuberculosis H37Rv | P9WHR9 | inhibition, % at 5.96 µM | 320,000 compounds, 0.048% hits; in the data active = inhibition above about 38%;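 note: extracellular domain of Rv3671c used as enzyme; 0% = enzyme with DMSO and 100% = no enzyme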
FBA Mtb inh: Mtb FBA enzyme inhibitors, primary screen, biochemical, fluorescence, strain H37Rv | Fructose-bisphosphate aldolase (Mycobacterium tuberculosis (strain ATCC 25618 / H37Rv)), … | purified M. tuberculosis FBA, fluorescence read-out | inhibition, % at 1 µM | 360,000 compounds, 2.3% hits; in the data active = inhibition above about 27%;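 note: 0% = vehicle and 100% = reference inhibitor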
Target sequence (P9WQA3 whole entry, looked up): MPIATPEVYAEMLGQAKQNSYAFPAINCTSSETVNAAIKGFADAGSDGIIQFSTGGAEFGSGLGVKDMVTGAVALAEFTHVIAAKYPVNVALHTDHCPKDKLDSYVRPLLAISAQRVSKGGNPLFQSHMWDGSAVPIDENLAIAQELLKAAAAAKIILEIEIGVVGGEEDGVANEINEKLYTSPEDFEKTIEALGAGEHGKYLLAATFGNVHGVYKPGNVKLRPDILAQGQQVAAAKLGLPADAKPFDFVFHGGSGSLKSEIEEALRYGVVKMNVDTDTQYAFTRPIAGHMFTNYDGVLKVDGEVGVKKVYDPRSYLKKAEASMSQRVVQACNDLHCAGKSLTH
UGM FP inh: M. tuberculosis UGM enzyme inhibitors, primary screen, biochemical, fluorescence polarization, single point; 320,000 compounds, 0.06% hits; purified UGM, fluorescence polarization probe displacement; inhibition, % at 10 µM; UDP-galactopyranose mutase (Mycobacterium tuberculosis (strain ATCC 25618 / H37Rv)), …; in the data active = inhibition above about 10%, passing the limit was not always enough; inconclusive = no clear call, values can overlap the other calls
GDH-TPI inh: GDH-TPI coupling enzyme inhibitors, primary screen, artefact control for M. tuberculosis FBA inhibitor project, biochemical, absorbance, full deck | GDH-TPI coupled enzyme counterscreen, NADH absorbance | inhibition, % at 4.8 µM | AID 588335, 2011 | 360,000 compounds, 1.2% hits; in the data active = inhibition above about 30%;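 note: 0% = DMSO wells and 100% = wells lacking the enzyme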
Active calls of the source: *; ? = inconclusive; . = no result shown; + = active, no number.

SMILES	Mtb bLac sens	Rv3671c inh	FBA Mtb inh	UGM FP inh	GDH-TPI inh
Nc1ccc(Oc2ccc([N+](=O)[O-])cc2[N+](=O)[O-])cc1	15	1	3	-1	33*
Cn1cccc1C(=O)NC1CCCCCC1	4	-3	1	.	6
CCN1C=C(C(=O)OC)C(c2cccc(OC)c2OC)C(C(=O)OC)=C1	-7	0	172*	-1	1
Cc1cccn2c(=O)c3cc(C#N)c(=NC(=O)c4ccncc4)n(CCCOC(C)C)c3nc12	3	5	11	4	5
Cc1nn(C(=O)c2cc3sccc3[nH]2)c(C)c1C	2	-7	-1	0	35*
COCCn1c(=NC(=O)CSCC(=O)NC2CCCCC2)sc2cc(OC)ccc21	11	-14	-2	-1	42*
CCCn1c(SCC(=O)Nc2ccc3c(c2)OCCO3)n[nH]c1=O	.	.	-3	.	-2
NC(=S)N/N=C/c1ccc(/C=N/NC(N)=S)cc1	.	-10	-1	-2	111*
O=C(c1[nH]c(C(F)(F)F)nc1-c1ccccc1)N1CCN(C/C=C/c2ccccc2)CC1	.	.	-2	.	.
COc1cc(C(=O)NCCNc2nc3cc(C)ccc3cc2C#N)cc(OC)c1OC	-2	-3	13	0	10
O=c1c2ccccc2sc2ccc(NCCCN3CCOCC3)cc12	1	1	7	-1	2
N#C/C(=C(/O)COC(=O)CSc1ccc2ccccc2c1)c1nc2ccccc2[nH]1	84	-12	2	-1	38*
COc1ccc(-c2ccc3c(c2)CNCc2cnnn2-3)cc1	.	.	115*	.	.
O=C(/C=C/c1ccc(-c2cccc([N+](=O)[O-])c2)o1)N1CCOCC1	3	-20	0	2	38*
Cc1[nH]c2ccccc2c1/C=N/NC(=O)CNC(=O)c1ccco1	-1	4	0	-2	16
CC(=O)C1=C(C)Nc2ncnn2C1c1ccc(O)cc1 (stereo not drawn)	-8	0	-3	3	6
O=C(NC1CCCCCC1)c1cc2c(=O)n3ccccc3nc2s1	1	-8	+	3	18
O=c1[nH]c(/C=C/c2ccc([N+](=O)[O-])cc2)c([N+](=O)[O-])c(=O)[nH]1	1	.	0	1	31*
Cc1cccc(C)c1NC(=O)/C(C#N)=C/c1cccs1	62	-1	3	-2	42*
Nc1nonc1-n1nnc(C(=O)N/N=C/c2ccc(Cl)cc2Cl)c1CN1CCOCC1	-1	2	-4	-1	-1
CC1C(=O)OC(c2ccc(Br)cc2)C(C)(C)C1=O (stereo not drawn)	-4	6	2	2	-3
CC1(C)NC(=O)N(CC(O)COc2ccc(-c3ccc(C#N)cc3)cc2)C1=O (stereo not drawn)	-17	-15	69*	1	-1
CC(C)c1nn2c(N)c(/C=C3\C=Nc4ccccc43)c(=O)nc2s1	-9	0	1	1	12
CC(C)C(OC(=O)/C=C/c1ccc2c(c1)OCO2)C(=O)NC(N)=O (stereo not drawn)	1	1	14	0	41*
CC(Oc1ccc(Cl)cc1)C(=O)Nc1ccc(S(=O)(=O)N2CCOCC2)cc1 (stereo not drawn)	5	-7	0	0	3
SMILES	Mtb bLac sens	Rv3671c inh	FBA Mtb inh	UGM FP inh	GDH-TPI inh
Cn1c(=O)c2c(ncn2Cc2nnc(N)s2)n(C)c1=O	-9	-3	-2	-4	-1
COc1cc(/C=N/N=C2/NC(=O)C(Cc3ccc(F)cc3)S2)ccc1O (stereo not drawn)	5	-1	3	0	42*
O=[N+]([O-])c1cc([N+](=O)[O-])c(N2CCOCC2)cc1NCc1ccccc1	?	-11	-4	-1	31*
COc1ccc2oc(C(=O)Nc3nccs3)c(C)c2c1	-11	-1	-1	-1	11
COc1ccc(C2=NN(C(=O)c3cccs3)C(c3ccccc3OC)C2)cc1OC (stereo not drawn)	24	-13	3	0	34*
CC1(C)C(=O)Nc2ccccc2N1C(=O)COc1ccccc1C#N	-1	-7	1	3	9
ClCCN(CCCl)c1ccc(C=NNc2ncccn2)cc1	.	.	1	.	57*
